# A number with no mark means an inactive call. Results filed as inconclusive are left out. Where a call stands in place of a potency, no number is given. Activity calls are given as the source filed them. Unless noted, the call rests on the fitted dose curve.
# What was measured:
# [1] = Nuclear factor erythroid 2-related factor 2/antioxidant responsive element (Nrf2/ARE) small molecule agonists: qHTS cell viability counter screen in human keratinocytes (AID 1919968; active means well fitted curve in the direction sought with a large enough effect in the repeat runs; an effect the other way counts as inactive or inconclusive; further: nearly all actives have a fitted effect of over 55% in size)
# Procedure, shortened: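 Seed 1,500 KeratinoSens cells per well, then incubate 5 h at 37 C/5% CO2. Add compounds in DMSO and incubate 23 h. Add CellTiter-Fluor, wait 1 h and read fluorescence.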
# [2] = Nuclear factor erythroid 2-related factor 2/antioxidant responsive element (Nrf2/ARE) small molecule agonists: luciferase reporter gene qHTS assay in human keratinocytes (AID 1919969); further: nearly all actives have a fitted effect of over 35% in size
# [3] = molecular target: Gonadotropin-releasing hormone receptor (Homo sapiens) (UniProt P30968); assay: Human gonadotropin-releasing hormone receptor (GnRHR) small molecule agonists, calcium flux assay in GnRHR-HEK293 cells (AID 1920063); further: nearly all actives have a fitted effect of over 35% in size
# Gonadotropin-releasing hormone receptor (Homo sapiens), sequence (P30968 whole entry, looked up): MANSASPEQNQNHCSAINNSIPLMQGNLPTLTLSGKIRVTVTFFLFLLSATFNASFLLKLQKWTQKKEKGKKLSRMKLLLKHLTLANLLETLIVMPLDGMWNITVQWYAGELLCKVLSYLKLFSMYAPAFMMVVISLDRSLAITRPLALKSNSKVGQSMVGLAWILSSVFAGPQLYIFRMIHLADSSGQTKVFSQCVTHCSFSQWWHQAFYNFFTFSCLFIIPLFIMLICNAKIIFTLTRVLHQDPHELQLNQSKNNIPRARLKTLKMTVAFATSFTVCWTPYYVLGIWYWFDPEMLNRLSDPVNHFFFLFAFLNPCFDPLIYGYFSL
# Procedure, shortened: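 Cells: HEK293 stably expressing human GnRHR. Steps: overnight (18 h) culture, 1 h calcium dye loading at 37 C, compound addition, kinetic fluorescence read at 480/540 nm. Each compound tested at 15 concentrations in triplicate.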
# [4] = molecular target: KiSS-1 receptor (Homo sapiens) (UniProt Q969F8); assay: Human kisspeptin (KISS1R) small molecule agonists, calcium flux assay in KISS1R-HEK293 cells (AID 1920064; active means well fitted curve in the direction sought with a large enough effect in the repeat runs; an effect the other way counts as inactive or inconclusive)
# KiSS-1 receptor (Homo sapiens), sequence (Q969F8 whole entry, looked up): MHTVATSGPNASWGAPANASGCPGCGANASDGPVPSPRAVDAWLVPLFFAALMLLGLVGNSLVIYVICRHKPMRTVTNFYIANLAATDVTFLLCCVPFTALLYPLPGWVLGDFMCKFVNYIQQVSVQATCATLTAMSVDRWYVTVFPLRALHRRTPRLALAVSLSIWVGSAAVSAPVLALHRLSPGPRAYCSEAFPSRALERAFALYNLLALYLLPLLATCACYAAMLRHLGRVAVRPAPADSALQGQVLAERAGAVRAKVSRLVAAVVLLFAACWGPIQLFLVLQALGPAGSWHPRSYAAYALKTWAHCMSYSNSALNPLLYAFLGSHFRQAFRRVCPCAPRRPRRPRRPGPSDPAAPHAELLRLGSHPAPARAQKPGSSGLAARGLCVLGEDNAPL
# Procedure, shortened: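 Cells plated and incubated 18 h; dye added, 1 h at 37 C; compounds in DMSO pinned in; signal read at 480/540 nm every second for 3 min. Each compound tested at 15 concentrations in triplicate.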
# [5] = G protein-coupled receptor (GPCR) small molecule agonists, calcium flux assay: HEK293 wild type cell line counter screen (AID 1920065)
# Procedure, shortened: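 Counter-screen of the Tox21 10K library for non-specific calcium release: dye-loaded cells received compounds in DMSO and were monitored by kinetic fluorescence (480/540 nm, 3 min). Fifteen concentrations, run in triplicate.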
# [6] = p53 small molecule agonists, cell-based qHTS assay with human liver microsomes (AID 1963577)
# Procedure, shortened: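 p53RE-bla reporter cells were pre-incubated 5 h at 37 C, then treated with compounds plus human liver microsomes (0.5 mg/mL final) and NADPH (0.5 mg/mL final) for 16 h at 37 C. Beta-lactamase activity was read by LiveBLAzer fluorescence after 2 h at room temperature.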
# [7] = p53 small molecule agonists, cell-based qHTS assay with rat liver microsomes (AID 1963578)
# Procedure, shortened: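 p53RE-bla cells were exposed to compounds together with rat liver microsomes (0.5 mg/mL final) and NADPH (0.5 mg/mL final) for 16 h at 37 C, then read by LiveBLAzer beta-lactamase fluorescence after 2 h at room temperature.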
# [8] = p53 small molecule agonists, cell-based qHTS assay with human liver microsomes: qHTS cell viability counter screen (AID 1963579); further: nearly all actives have a fitted effect of over 45% in size
# Procedure, shortened: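 p53RE-bla cells (4,000/well) were pre-incubated 5 h at 37 C, then given compounds in DMSO plus human liver microsomes (0.5 mg/mL final) and NADPH (0.5 mg/mL final) for 16 h at 37 C. Viability was read by CellTiter-Glo luminescence.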
# [9] = p53 small molecule agonists, cell-based qHTS assay with rat liver microsomes: qHTS cell viability counter screen (AID 1963580); further: nearly all actives have a fitted effect of over 45% in size
# Procedure, shortened: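 Viability is assessed in parallel with the p53 reporter read: HCT-116 p53RE-bla cells receive compounds plus rat microsomes and NADPH (0.5 mg/mL final apiece), incubate 16 h at 37 C, and then CellTiter-Glo luminescence is recorded.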
# [10] = p53 small molecule agonists, cell-based qHTS assay: qHTS cell viability counter screen (AID 1963581); further: nearly all actives have a fitted effect of over 45% in size
# Procedure, shortened: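 Cells: HCT-116 with p53 response element-driven beta-lactamase. Treatment: 16 h, 37 C, compounds in DMSO. Read: CellTiter-Glo luminescence after 30 min RT.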
# [11] = p53 small molecule agonists, cell-based qHTS assay (AID 1963582; active means well fitted activation curve with a large enough effect in the signal ratio in the repeat runs, not every such curve was filed as active; the % refers to the signal ratio)
# Procedure, shortened: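 Quantitative HTS in p53RE-bla cells: after a 5 h settling period, compounds delivered in DMSO were left on cells for 16 h at 37 C, and reporter induction was measured as fluorescence following 2 h substrate loading.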
# [12] = molecular target: 5-hydroxytryptamine receptor 2A (Homo sapiens) (UniProt P28223); assay: 5-hydroxytryptamine receptor 2A (HTR2A) small molecule antagonists, cell-based qHTS assay (AID 1963586); further: nearly all actives have a fitted effect of over 45% in size
# 5-hydroxytryptamine receptor 2A (Homo sapiens), sequence (P28223 whole entry, looked up): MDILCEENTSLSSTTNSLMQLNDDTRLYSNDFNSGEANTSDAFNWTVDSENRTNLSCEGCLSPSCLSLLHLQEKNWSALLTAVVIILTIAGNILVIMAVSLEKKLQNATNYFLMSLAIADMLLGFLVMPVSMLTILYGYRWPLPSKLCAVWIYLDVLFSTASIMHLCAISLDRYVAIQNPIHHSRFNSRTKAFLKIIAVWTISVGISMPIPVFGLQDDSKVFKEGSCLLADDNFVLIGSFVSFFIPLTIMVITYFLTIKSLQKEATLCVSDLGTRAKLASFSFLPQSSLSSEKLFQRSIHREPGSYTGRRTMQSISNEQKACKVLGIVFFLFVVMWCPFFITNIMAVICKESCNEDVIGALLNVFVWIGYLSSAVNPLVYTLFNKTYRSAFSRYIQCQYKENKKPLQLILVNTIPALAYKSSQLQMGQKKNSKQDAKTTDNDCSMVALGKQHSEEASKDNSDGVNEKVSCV
# Procedure, shortened: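 Antagonist-mode intracellular calcium assay: DOI (4 nM) added after 5 min compound pre-incubation at room temperature to dye-loaded HTR2A-CHO cells. Fluorescence followed for 3 min, sampled every second.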
# [13] = molecular target: 5-hydroxytryptamine receptor 2A (Homo sapiens) (UniProt P28223); assay: 5-hydroxytryptamine receptor 2A (HTR2A) small molecule agonists, cell-based qHTS assay (AID 1963587); further: nearly all actives have a fitted effect of over 30% in size
# Procedure, shortened: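 CHO cells stably expressing human HTR2A, plated 18 h, loaded with calcium dye 1 h at 37 C. Agonist mode: compounds added and intracellular calcium fluorescence recorded kinetically for 2 min at 1 sec intervals.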
# [14] = molecular target: Muscarinic acetylcholine receptor M1 (Homo sapiens) (UniProt P11229); assay: Cholinergic receptor muscarinic 1 (CHRM1) small molecule antagonists, cell-based qHTS assay (AID 1963588); further: nearly all actives have a fitted effect of over 40% in size; further: potency means the concentration at half of the fitted maximal effect
# Muscarinic acetylcholine receptor M1 (Homo sapiens), sequence (P11229 whole entry, looked up): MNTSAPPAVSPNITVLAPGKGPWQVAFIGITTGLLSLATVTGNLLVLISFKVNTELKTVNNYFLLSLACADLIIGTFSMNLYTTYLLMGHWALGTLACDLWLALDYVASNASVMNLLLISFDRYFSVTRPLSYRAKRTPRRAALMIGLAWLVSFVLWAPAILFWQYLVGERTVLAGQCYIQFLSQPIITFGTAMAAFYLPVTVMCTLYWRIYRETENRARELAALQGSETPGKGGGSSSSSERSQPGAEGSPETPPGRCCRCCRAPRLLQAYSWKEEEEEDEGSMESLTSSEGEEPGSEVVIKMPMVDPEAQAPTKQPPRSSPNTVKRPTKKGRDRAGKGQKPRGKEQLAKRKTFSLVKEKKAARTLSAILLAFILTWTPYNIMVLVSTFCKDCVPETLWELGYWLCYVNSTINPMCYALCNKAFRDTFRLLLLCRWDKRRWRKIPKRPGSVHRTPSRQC
# Procedure, shortened: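 CHRM1-CHO calcium-flux assay, antagonist mode. Cells were seeded 18 h, dye-loaded 1 h at 37 C and given compound for 5 min at RT, then acetylcholine was added at 50nM. FDSS fluorescence was read 3 min; 15 concentrations, three runs.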
# [15] = molecular target: Muscarinic acetylcholine receptor M1 (Homo sapiens) (UniProt P11229); assay: Cholinergic receptor muscarinic 1 (CHRM1) small molecule agonists, cell-based qHTS assay (AID 1963589); further: nearly all actives have a fitted effect of over 35% in size
# Procedure, shortened: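 Agonist-mode qHTS in CHO cells stably carrying human muscarinic M1. Intracellular calcium is tracked by fluorescence every second after compound transfer; each compound runs at 15 concentrations in three independent runs.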
# [16] = cAMP Responsive Elements (CRE) small molecule agonists, cell-based qHTS assay (AID 1963590)
# Procedure, shortened: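 Agonist mode qHTS in CRE-bla HEK 293T cells: compounds dosed from DMSO for 3 h at 37 C/5% CO2, followed by LiveBLAzer B/G FRET substrate for 2 h at room temperature.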
# [17] = cAMP Responsive Elements (CRE) small molecule antagonists, cell-based qHTS assay (AID 1963591; active means well fitted inhibition curve with a large enough effect in the signal ratio in the repeat runs, not every such curve was filed as active; the % refers to the signal ratio)
# Procedure, shortened: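 Antagonist mode: test compounds are co-incubated with the adenylyl cyclase activator NKH477 (0.25 uM final) on CRE-bla HEK293T cells for 3 h at 37 °C, followed by LiveBLAzer substrate loading.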
# [18] = molecular target: Beta-2 adrenergic receptor (Homo sapiens) (UniProt P07550); assay: Adrenergic beta2 receptor (ADRB2) small molecule antagonists, cell-based qHTS assay (AID 1963592); further: series mostly up to about 92 µM; nearly all actives have a fitted effect of over 50% in size
# Beta-2 adrenergic receptor (Homo sapiens), sequence (P07550 whole entry, looked up): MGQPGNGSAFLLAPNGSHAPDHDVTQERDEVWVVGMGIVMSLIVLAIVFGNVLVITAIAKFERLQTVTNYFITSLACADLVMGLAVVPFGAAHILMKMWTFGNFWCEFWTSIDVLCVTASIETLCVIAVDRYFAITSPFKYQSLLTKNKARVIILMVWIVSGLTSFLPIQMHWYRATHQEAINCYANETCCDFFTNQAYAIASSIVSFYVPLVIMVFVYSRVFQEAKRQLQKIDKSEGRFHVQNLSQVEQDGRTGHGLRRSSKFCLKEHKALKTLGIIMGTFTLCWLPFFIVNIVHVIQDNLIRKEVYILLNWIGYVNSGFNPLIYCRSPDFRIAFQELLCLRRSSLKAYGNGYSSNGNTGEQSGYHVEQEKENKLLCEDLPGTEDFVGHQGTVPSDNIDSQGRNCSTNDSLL
# Procedure, shortened: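 Cells (CHO, stable ADRB2 overexpression) incubated 18-20hr at 37C; compounds added from DMSO; agonist mix (1nM isoproterenol, 100uM IBMX, 25uM Ro-20-1724) added; 0.5hr RT; d2-cAMP and anti-cAMP-cryptate added; 1hr RT; 665/615 nm read.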
# [19] = molecular target: D(2) dopamine receptor (Homo sapiens) (UniProt P14416); assay: Dopamine D2 receptor (DRD2) small molecule agonists, cell-based qHTS assay (AID 1963594); further: nearly all actives have a fitted effect of over 35% in size
# D(2) dopamine receptor (Homo sapiens), sequence (P14416 whole entry, looked up): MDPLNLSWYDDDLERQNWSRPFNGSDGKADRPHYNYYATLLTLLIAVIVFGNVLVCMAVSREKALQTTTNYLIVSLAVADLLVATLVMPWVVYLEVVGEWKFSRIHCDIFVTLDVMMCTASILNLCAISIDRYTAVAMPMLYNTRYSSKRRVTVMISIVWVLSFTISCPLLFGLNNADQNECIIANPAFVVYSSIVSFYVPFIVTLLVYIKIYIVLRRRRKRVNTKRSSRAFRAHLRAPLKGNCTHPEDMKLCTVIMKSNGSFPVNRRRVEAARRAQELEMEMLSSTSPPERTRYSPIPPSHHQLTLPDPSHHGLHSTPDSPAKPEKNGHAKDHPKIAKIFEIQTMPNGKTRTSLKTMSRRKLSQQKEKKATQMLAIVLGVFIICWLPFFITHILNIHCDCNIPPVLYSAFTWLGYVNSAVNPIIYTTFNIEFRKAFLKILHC
# Procedure, shortened: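 HEK293 cells stably expressing human DRD2, pre-treated with PDE inhibitor Ro20-1724 (0.1 mM final) and compound 10 min at room temperature, then stimulated with NKH477 (200nM […]) for 30 min. cAMP read by HTRF (665/620 nm).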
# [20] = molecular target: D(2) dopamine receptor (Homo sapiens) (UniProt P14416); assay: Dopamine D2 receptor (DRD2) small molecule antagonists, cell-based qHTS assay (AID 1963595; active means well fitted inhibition curve with a large enough effect in the signal ratio in the repeat runs, with a control signal flat; the % refers to the signal ratio)
# Procedure, shortened: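 DRD2-HEK293; 0.1 mM Ro20-1724; cpd 10 min RT; NKH477 200 nM + quinpirole 12 nM, 30 min RT; HTRF cAMP (cAMP-d2/anti-cAMP cryptate), 665/620 nm ratio after 1 h.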
SMILES,Potency [1],Potency [2],Potency [3],Potency [4],Potency [5],Potency [6],Potency [7],Potency [8],Potency [9],Potency [10],Potency [11],Potency [12],Potency [13],Potency [14],Potency [15],Potency [16],Potency [17],Potency [18],Potency [19],Potency [20]
Nc1ccncc1,inactive,inactive,inactive,inactive,inactive,inactive,inactive,inactive,inactive,inactive,inactive,inactive,inactive,inactive,inactive,inactive,inactive,inactive,inactive,inactive
COC(=O)c1cncn1C(C)c1ccccc1 (stereo not drawn),inactive,inactive,inactive,inactive,inactive,inactive,inactive,inactive,inactive,inactive,inactive,inactive,inactive,inactive,inactive,inactive,inactive,inactive,inactive,inactive
Nc1cc(Cl)cc(Cl)c1,inactive,inactive,inactive,inactive,inactive,inactive,inactive,inactive,inactive,inactive,inactive,inactive,inactive,inactive,inactive,inactive,inactive,inactive,,
CC(C)[N+](C)(CCC(C(N)=O)(c1ccccc1)c1ccccc1)C(C)C,inactive,inactive,inactive,inactive,inactive,inactive,inactive,inactive,inactive,inactive,inactive,inactive,inactive,2.3 nM (active),inactive,inactive,inactive,inactive,inactive,inactive
